Assay results as given in PubChem BioAssay AID743167 (National Center for Advancing Translational Sciences (NCATS), 2013).
Values joined by “and” are separate entries in the source; they are usually repeats but may differ in a detail not shown here. Equal values may be shown once. Inconclusive results are not listed. Active and inactive are the calls of the source. The call rests on the fitted dose curve; in most records, active means well fitted activation curve with a large enough effect; inconclusive means small, poorly fitted or top-dose-only effect; inactive means flat fitted curve, though single readings scatter.

Experiment: Extended Characterization of HPGD Inhibitors: PGE2 Assay in A549 Cells
Details: PGE2 HTRF level, 16 h
Description: The central role of HPGD is to inactivate prostaglandins such as prostaglandin E2 (PGE2) or prostaglandin D2 (PGD2). These prostaglandins are involved in a number of processes, including inflammation, differentiation, and cellular signaling, which makes HPGD an important target for pharmacological intervention. A number of prostaglandins of particular biological interest have been identified as substrates of HPGD. […] Over-production of PGE2 has been reported to promote tumor-associated neovascularization, cell proliferation, and tumor growth. […] In this orthogonal assay, we set out to measure if compounds were able to increase PGE2 production NIH Chemical Genomics Center [NCGC] NIH Molecular Libraries Probe Centers Network [MLPCN] MLPCN Grant: MH084681 Assay Submitter (PI): Structural Genomics Consortium
A549 cells, LNCaP cells or media were dispensed in 384-well plates (ProxiPlate-384 Plus, PerkinElmer, Shelton, CT) at 5,000 cells/9.9 uL/well using a CappAero384 multichannel pipette (Odense, Denmark). Separately on the plate, 10 uL of PGE2 calibration standards at a starting assay concentration of 5,000 pg/mL (1:2 dilution, 12-points, n = 1, prepared in media, Cisbio, Bedford, MA) were dispensed. Compounds (100 nL, final concentration range from 41.9 nM to 100 uM) were transferred using an ATS Acoustic Liquid Dispenser (EDC Biosystems, Fremont, CA). After being mixed using an automated liquid handler (CyBio, Jena, Germany), samples were incubated (37 deg C, 5% CO2, under a humidified atmosphere) for 16 hours. PGE2 labeled conjugates were added to each well, first 5 uL of PGE2-d2, followed by 5 uL of anti-PGE2-cryptate, centrifuged (1,500 rpm, 15 sec) and incubated (RT, protected from light) for 5 hours. Time-resolved fluorescence intensity (320 nm excitation, 615 and 665 nm emission) was measured using an Envision plate reader (PerkinElmer). Data was expressed as the ratio of 665 nm/615 nm emissions. Concentration (pg/mL) of samples were calculated from a 4-parameter logistic calibration curves of the PGE2 standards.

| SMILES | Potency |
| --- | --- |
| Cc1cc(-c2nnc3n2CCCCC3)c(C)n1-c1ccc(C(C)(C)C)cc1 | 8.33 µM (active) and 13.2 µM (active) |
| COC(=O)[C@]12CCC(C)(C)C[C@H]1[C@H]1C(=O)C=C3[C@@]4(C)C=C(C#N)C(=O)C(C)(C)[C@@H]4CC[C@@]3(C)[C@]1(C)CC2 | 16.6 µM (active) |
| Cc1cc(-c2nnc3n2CCCCC3)c(C)n1-c1cccnc1 | 1.87 µM (active) |
| Cc1cccc(-n2cnc3cc(C(=O)N4CCCC(C)C4)ccc32)c1 (centres undefined) | 9.35 µM (active) |
